Most compounds without a hit are left out; they make up all but 14% or so of the library.
HCMV antiviral: blocks human cytomegalovirus replication | HFF cells, HCMV-luciferase reporter, 72 h; stronger effect = lower value | activity change, negative = inhibition, % at 57.5 µM | 410,000 compounds, 4.5% hits; in the data active means activity change below about -60%; inconclusive means no clear call, values can overlap the other calls; inactive means above about -39%
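Cell-based, HFFs, 1000 cells/well, 16 h 37C; cpds in DMSO + HCMV-luc, MOI 1 PFU/cell; 72 h 37C; OneGlo luminescence after 5 min RT; norm. to buffer vs Salinomycin 10uM.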
Pf growth 48h: P. falciparum growth inhibition at 48 hours (one generation). P. falciparum luciferase growth in erythrocytes, 48 h. 310,000 compounds, 5.9% hits. Potency, µM (highest dose often 28.7 µM), inactives show at the top dose activity change, negative = inhibition, actives largely listed as inhibitors. AID 504832; further: potency means the concentration at half of the fitted maximal effect
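Growth was read as firefly luciferase luminescence after a 48 h, 37 C, 5% CO2 exposure of compounds to reporter-bearing P. falciparum cultures (0.1% parasitemia, 2% hematocrit final) in Albumax-supplemented RPMI 1640.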
FBPA Giardia inh: blocks Giardia fructose-bisphosphate aldolase activity | A8B2U2 | purified Giardia FBPA | Potency, µM (series often up to 59.6 µM), without a hit: top-dose activity, negative = inhibition, actives largely listed as inhibitors | 290,000 compounds, 0.71% hits | AID 2451; further: potency means the concentration at half of the fitted maximal effect; nearly all actives have a fitted effect of over 55% in size
Target sequence (A8B2U2 whole entry, looked up): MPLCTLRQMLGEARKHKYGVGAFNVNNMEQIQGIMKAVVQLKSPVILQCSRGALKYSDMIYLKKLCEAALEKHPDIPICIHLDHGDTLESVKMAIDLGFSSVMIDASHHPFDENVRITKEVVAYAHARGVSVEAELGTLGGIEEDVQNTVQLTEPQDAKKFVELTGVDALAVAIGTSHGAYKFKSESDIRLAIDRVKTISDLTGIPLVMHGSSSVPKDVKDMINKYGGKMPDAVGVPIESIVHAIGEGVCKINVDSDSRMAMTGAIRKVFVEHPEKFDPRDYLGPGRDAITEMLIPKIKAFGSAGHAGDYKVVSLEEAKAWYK
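Giardia FBPA (40 nM reagent) was preincubated 10 min at RT with compound (up to 57.5 uM final), then substrate plus GAPDH/TPI/NAD/arsenate coupling system with diaphorase/resazurin was added; resorufin fluorescence (525/598 nm) was read after 20 min.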
Sm TGR inh: S. mansoni TGR enzyme inhibition; Potency, µM (highest dose often 114 µM), inactives show at the top dose activity change, negative = inhibition, most hits filed as inhibitors; 360,000 compounds, 3% hits; purified TGR, DTNB reduction, TNB absorbance 405 nm; further: potency means the concentration at half of the fitted maximal effect; nearly all actives have a fitted effect of over 60% in size
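Kinetic colorimetric format: TGR-catalysed, NADPH-driven DTNB reduction monitored via TNB absorbance. Enzyme dispensed at 20 nM; compound exposure 15 min at room temperature before reaction start.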
Pf growth 96h: inhibits malaria parasite growth, 96 h | 320,000 compounds, 6.9% hits | P. falciparum luciferase reporter growth, 96 h | AID 504834 | Potency, µM (doses to about 28.7 µM), for the others: at the top dose activity change, negative = inhibition, actives largely listed as inhibitors; further: potency means the concentration at half of the fitted maximal effect
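P. falciparum expressing integrated firefly luciferase, in erythrocytes at 2% hematocrit, 0.05% parasitemia, incubated with compounds 96 h at 37 C, 5% CO2. Growth inhibition read as loss of luminescence; two-generation exposure targets delayed-death apicoplast inhibitors.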
Active calls of the source: *; ? = inconclusive; nt = no result given; [ ] = remark or other dose. Unless noted, the call rests on the fitted dose curve; in most records, active means well fitted curve in the direction sought with a large enough effect; inconclusive means small, poorly fitted or top-dose-only effect, or another doubt; inactive means no such curve, though single readings can be large; an effect the other way counts as inactive or inconclusive. On the % scale 0 is the no-effect control and ±100 the full control effect.

SMILES	HCMV antiviral	Pf growth 48h	FBPA Giardia inh	Sm TGR inh	Pf growth 96h
Cc1nc2cc(NC(=O)c3ccc(S(=O)(=O)N(C)c4ccccc4)cc3)ccc2o1	-69.3*	?	-0.7%	3.1%	?
Cc1nnc(NC(=O)CSCc2cc(=O)c3ccc(C)c(C)c3[nH]2)s1	5.0	nt	nt	-1.5%	nt
Cc1cccc(C)c1N=C1SC(CC(=O)Nc2c(C)cccc2C)C(=O)N1CCc1ccccn1 (centres undefined)	-29.2	9.28µM*	-0.3%	-0.2%	9.28µM*
CC(Oc1ccc(F)cc1)C(=O)Nc1sc2c(c1C(=O)NCc1cccnc1)CCCC2 (centres undefined)	35.6	8.28µM*	-9.8%	0.2%	6.57µM*
CCN1C(=O)[C@H]2[C@@H](c3ccc(SC4CCCCC4)c(OC)c3)N3CCCC[C@@]3(C(=O)OC)[C@H]2C1=O	-10.6	3.7µM*	nt	?	11.7µM*
O=[N+]([O-])c1ccc(-c2nc(Nc3cccc(O)c3)c3ccccc3n2)cc1	-9.6	?	6.1%	-2.5%	98.3%
CN(CC(=O)Nc1cccc(F)c1)CC(=O)Nc1ccccc1-c1ccccc1	4.9	nt	nt	nt	nt
COc1cc(-c2ccc(NC(=O)NC3CC3)c(OC)c2)ccc1NC(=O)NC1CC1	-77.3*	?	4.6%	-5.2%	?
Cc1ccc(OCCNC(=O)CCc2ccccc2)cc1C	-33.0	nt	nt	nt	nt
Cc1[nH]n(-c2ncc(-c3ccccc3)s2)c(=O)c1C(c1ccc(Cl)cc1)C(C#N)C#N (centres undefined)	-1.6	-0.8%	14.4%	?	?
Cc1ccc(Nc2ncnc3c2cnn3-c2ccccc2)c(C)c1	6.7	nt	nt	0.6%	nt
COc1ccc(-n2nnnc2C(c2ccccc2)N2CCN(C/C=C/c3ccccc3)CC2)cc1 (centres undefined)	-39.4	nt	nt	nt	nt
CC(C)C1CC(CCN)(Cc2ccccc2)CCO1 (centres undefined)	?	?	7.9%	14.4%	-8.5%
CCOc1cc2c(cc1OCC)-n1cccc1C(c1ccc(OC)c(OC)c1)NC2 (centres undefined)	22.8	?	-11.6%	13.6%	0.3%
Cc1ccccc1NC(=O)Cc1nc(COC(=O)c2cccc([N+](=O)[O-])c2)cs1	3.3	-8.8%	nt	-7.2%	4.15µM*
CNC(=O)NC(=O)CSc1nnc(-c2ccco2)n1Cc1ccccc1	-14.2	13.0%	-0.6%	-10.1%	-0.6%
CCOC(=O)C1(C)CCCN1C(=O)c1ccc(OC)c(F)c1 (centres undefined)	8.3	nt	nt	nt	nt
CSc1ccccc1NC(=S)NC1CCCCC1	-11.1	-9.0%	-2.3%	-0.2%	?
CCC[N+]12CCC(CC1)C(C(O)(c1ccccc1)c1ccccc1)C2 (centres undefined)	-10.4	?	3.1%	13.7%	5.22µM*
COc1ccc(NC(=S)N2CCC(N(C)CC3CCCO3)CC2)cc1 (centres undefined)	-38.2	-9.3%	0.9%	-10.9%	5.0%
Cc1cc(=O)oc2c3c(cc(OCC(=O)NCc4cccnc4)c12)OC(C)(C)CC3	3.5	?	3.8%	-1.8%	?
Cn1cnc2nc[nH]c2c1=O	11.5	nt	nt	nt	nt
O=C(CN1CCN(C(c2ccccc2)c2ccccc2)CC1)NC(=O)NCc1ccco1	80.5	9.28µM*	-0.6%	-14.7%	10.4µM*
CC(=O)O[C@H]1C[C@H](O[C@H]2[C@@H](O)CC(O[C@H]3[C@@H](O)C[C@H](O[C@H]4CC[C@@]5(C)[C@H](CC[C@@H]6[C@@H]5CC[C@]5(C)[C@@H](C7=CC(=O)OC7)CC[C@]65O)C4)O[C@@H]3C)O[C@@H]2C)O[C@H](C)[C@H]1O[C@@H]1O[C@H](CO)[C@@H](O)[C@H](O)[C@H]1O (some centres undefined)	nt	?	nt	nt	4.78µM*
CCOc1ccccc1CN1CCC(CO)(CCOc2ccccc2)CC1	-20.9	?	7.8%	4.9%[57.1 µM]	3.3%
SMILES	HCMV antiviral	Pf growth 48h	FBPA Giardia inh	Sm TGR inh	Pf growth 96h
COc1ccc(NC(=O)c2ccc(Cl)c(S(=O)(=O)N3CCc4ccccc4C3)c2)cn1	-103.6*	1.85µM*	?	-4.9%	nt
COc1ccccc1N1CCN(C(=O)C(F)F)CC1	-37.7	nt	1.2%	19.7%[11.4 µM]	?
Cn1cnnc1SCC(=O)c1cc2ccccc2o1	?	2.4%	1.8%	-27.7%	10.5%
O=C(NCc1csc2ccccc12)Nc1cc(Cl)cc(Cl)c1	-62.4*	?	-17.5%	1.9%	?
CCCN(CC(=O)Nc1ccccc1C)C(=O)c1ccc(-c2ccc([N+](=O)[O-])cc2)o1	-33.0	?	nt	6.31µM*	?
CC(C)c1ccc(S(=O)(=O)NCc2ccc3c(c2)CCN3C(=O)c2ccccc2)cc1	-66.2*	nt	nt	-11.7%	nt
Cc1ccc2c(c1)C1CN(C)CCC1N2S(=O)(=O)c1ccccc1 (centres undefined)	?	?	-1.7%	-30.1%	?
COc1ccc(NC(=O)N[C@@H](Cc2ccccc2)C(=O)NN)cc1	21.5	?	2.9%	-1.5%	?
O=C(O)c1[nH]c2ccccc2c1C(c1cc(Br)ccc1O)c1c(C(=O)O)[nH]c2ccccc12	69.4	?	15.0%	-15.8%	?
COc1cc(/C=C(\C#N)c2nc3ccccc3[nH]2)c([N+](=O)[O-])cc1OCc1ccccc1	?	2.62µM*	-13.6%	11.2%	12.9%
Cn1cc(S(=O)(=O)N2CCCC2)cc1C(=O)NCCc1ccccc1	17.6	-12.7%	9.0%	-18.4%	2.62µM*
CN(C(=O)c1c[nH]c(=O)cc1C(F)(F)F)c1ccc(Cl)c(Cl)c1	1.5	11.7µM*	-2.7%	7.5%	-107.9%
NC(=S)N/N=C/c1ccc(-c2ccc([N+](=O)[O-])cc2)o1	21.6	?	?	28.2µM*	18.8%
O=c1cc(-c2ccc(O)cc2)oc2ccc3ccccc3c12	-86.1*	-33.1%	nt	1.0%	-4.3%
COc1ccc(Oc2ncc3nc(-c4cc(F)cc(F)c4)c(=O)n(C)c3n2)cc1	nt	nt	-5.5%	nt	nt
Cc1ccc(C)n1-c1sc2c(c1C#N)CCC(C)C2 (centres undefined)	?	nt	-9.6%	-8.8%	6.57µM*
CC(NCCC(Cc1ccccc1)c1ccco1)c1ccccc1 (centres undefined)	-36.1	?	-2.7%	6.1%	?
O=c1oc2ccccc2c(NC2CCCCC2)c1NS(=O)(=O)c1ccc(Br)cc1	nt	12.8%	nt	4.5%	10.4µM*
CCOc1ccc(CCNC(=O)CCc2c(C)nc3ncnn3c2C)cc1OCC	-14.0	?	-0.4%	2.5%	5.86µM*

Bioassay records: PubChem, National Center for Advancing Translational Sciences (NCATS)
